# Laboratory results taken from the supplement of paper PMC8728848.
# Shown is part of a subset that was picked to be rich in the strongest signals.
# Key:
# Experiment in all cases: glycan array binding signal (z-score within array); higher = stronger binding
# Details in all cases: glycan notation: IUPAC condensed, linker removed
# Fuc(a1-2)Gal(b1-4)Glc6S = target: Fuc(a1-2)Gal(b1-4)Glc6S
# How it was run: (§1)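 Glycan array data came from 3228 arrays in the Consortium for Functional Glycomics database, and only arrays with an available protein sequence were kept. Glycan names were put into IUPAC-condensed notation, and columns mapping to the same glycan were averaged. The binding signal is a within-array Z-score, averaged across arrays of one protein sequence run at different concentrations or buffers and across linkers. A negative Z-score can be read as non-binding.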
# [1] = target: Fuc(a1-2)[GalNAc(a1-3)]Gal(b1-4)Glc
# How it was run: as §1
# [2] = target: Gal(b1-3)Gal(b1-4)GlcNAc(b1-2)Man(a1-3)[Gal(b1-3)Gal(b1-4)GlcNAc(b1-2)Man(a1-6)]Man(b1-4)GlcNAc(b1-4)GlcNAc
# How it was run: as §1
# [3] = target: Gal(b1-3)GlcNAc(b1-2)Man(a1-3)[Gal(b1-3)GlcNAc(b1-2)Man(a1-6)]Man(b1-4)GlcNAc(b1-4)GlcNAc
# How it was run: as §1
# [4] = target: Gal(b1-3)[Fuc(a1-4)]GlcNAc
# How it was run: as §1
# Gal(b1-4)GlcNAc = target: Gal(b1-4)GlcNAc
# How it was run: as §1
# [5] = target: Gal(b1-4)GlcNAc(b1-3)Gal(b1-3)GlcNAc
# How it was run: as §1
# Gal3S(b1-3)GlcNAc = target: Gal3S(b1-3)GlcNAc
# How it was run: as §1
# Gal3S4S(b1-4)GlcNAc = target: Gal3S4S(b1-4)GlcNAc
# How it was run: as §1
# GalNAc(a1-3)Gal = target: GalNAc(a1-3)Gal
# How it was run: as §1
# GalNAc(a1-3)GalNAc = target: GalNAc(a1-3)GalNAc
# How it was run: as §1
# [6] = target: GalNAc(b1-3)Gal(a1-4)Gal(b1-4)GlcNAc
# How it was run: as §1
# [7] = target: GlcNAc(a1-4)Gal(b1-4)GlcNAc(b1-3)Gal(b1-4)[Fuc(a1-3)]GlcNAc(b1-3)Gal(b1-4)[Fuc(a1-3)]GlcNAc
# How it was run: as §1
# [8] = target: GlcNAc(b1-4)GlcNAc(b1-4)GlcNAc(b1-4)GlcNAc(b1-4)GlcNAc
# How it was run: as §1
# [9] = target: GlcNAc(b1-4)GlcNAc(b1-4)GlcNAc(b1-4)GlcNAc(b1-4)GlcNAc(b1-4)GlcNAc
# How it was run: as §1
# [10] = target: GlcNAc6S(b1-3)Gal(b1-4)GlcNAc
# How it was run: as §1
# [11] = target: Kdn(a2-3)Gal(b1-4)[Fuc(a1-3)]GlcNAc
# How it was run: as §1
# [12] = target: Man(a1-2)Man(a1-2)Man(a1-6)[Man(a1-3)]Man
# How it was run: as §1
# [13] = target: Man(a1-2)Man(a1-3)[Man(a1-2)Man(a1-6)]Man(a1-6)[Man(a1-2)Man(a1-2)Man(a1-3)]Man
# How it was run: as §1
# [14] = target: Man(a1-2)Man(a1-3)[Man(a1-2)Man(a1-6)]Man(a1-6)[Man(a1-3)[Man(a1-6)]Man(a1-6)]Man(b1-4)GlcNAc(b1-4)GlcNAc
# How it was run: as §1
# [15] = target: Man(a1-2)Man(a1-3)[Man(a1-6)]Man(a1-6)[Man(a1-2)Man(a1-3)]Man(b1-4)GlcNAc(b1-4)GlcNAc
# How it was run: as §1
# [16] = target: Man(a1-2)Man(a1-6)[Man(a1-3)]Man(a1-6)[Man(a1-2)Man(a1-2)Man(a1-3)]Man(b1-4)GlcNAc(b1-4)GlcNAc
# How it was run: as §1
# Man(a1-3)[Man(a1-6)]Man = target: Man(a1-3)[Man(a1-6)]Man
# How it was run: as §1
# [17] = target: Man(a1-3)[Man(a1-6)]Man(a1-6)[Man(a1-2)Man(a1-3)]Man(b1-4)GlcNAc(b1-4)GlcNAc
# How it was run: as §1
# [18] = target: Man(a1-3)[Man(a1-6)]Man(a1-6)[Man(a1-3)]Man(b1-4)GlcNAc(b1-4)GlcNAc
# How it was run: as §1
# [19] = target: Man(a1-3)[Man(a1-6)]Man(b1-4)GlcNAc(b1-4)GlcNAc
# How it was run: as §1
# [20] = target: Neu5Ac(a2-3)Gal(b1-4)GlcNAc6S
# How it was run: as §1
# [21] = target: Neu5Ac(a2-3)Gal(b1-4)[Fuc(a1-3)]GlcNAc
# How it was run: as §1
# [22] = target: Neu5Ac(a2-6)Gal(b1-4)GlcNAc
# How it was run: as §1
# [23] = target: Neu5Ac(a2-6)Gal(b1-4)GlcNAc(b1-2)Man(a1-3)Man(b1-4)GlcNAc(b1-4)GlcNAc
# How it was run: as §1
# [24] = target: Neu5Ac(a2-6)Gal(b1-4)GlcNAc(b1-3)Gal(b1-4)GlcNAc
# How it was run: as §1
# [25] = target: Fuc(a1-2)[Gal(a1-3)]Gal(b1-4)GlcNAc
# How it was run: as §1
# [26] = target: Fuc(a1-3)[Gal3S(b1-4)]Glc
# How it was run: as §1
# [27] = target: Gal(b1-3)GalNAc(b1-3)Gal(b1-4)Glc
# How it was run: as §1
# [28] = target: Gal(b1-3)[Neu5Ac(a2-6)]GalNAc
# How it was run: as §1
# Gal3S(b1-4)Glc6S = target: Gal3S(b1-4)Glc6S
# How it was run: as §1
# Gal3S(b1-4)GlcNAc6S = target: Gal3S(b1-4)GlcNAc6S
# How it was run: as §1
# Gal3S6S(b1-4)GlcNAc6S = target: Gal3S6S(b1-4)GlcNAc6S
# How it was run: as §1
# Gal4S6S(b1-4)GlcNAc = target: Gal4S6S(b1-4)GlcNAc
# How it was run: as §1
# Gal6S(b1-4)Glc6S = target: Gal6S(b1-4)Glc6S
# How it was run: as §1
# GlcA(b1-6)Gal = target: GlcA(b1-6)Gal
# How it was run: as §1
# [29] = target: GlcNAc(b1-3)Gal(b1-3)GalNAc
# How it was run: as §1
# [30] = target: GlcNAc(b1-3)[GlcNAc(b1-6)]Gal(b1-4)GlcNAc
# How it was run: as §1
# [31] = target: GlcNAc(b1-3)[GlcNAc(b1-6)]GlcNAc
# How it was run: as §1
# [32] = target: GlcNAc(b1-4)Gal(b1-4)GlcNAc
# How it was run: as §1
# [33] = target: Neu5Ac(a2-3)Gal(b1-3)GalNAc
# How it was run: as §1
# [34] = target: Neu5Ac(a2-3)Gal6S(b1-4)GlcNAc
# How it was run: as §1
# [35] = target: Neu5Gc(a2-3)Gal(b1-4)[Fuc(a1-4)]GlcNAc
# How it was run: as §1
binder,measurement,setting,value
"MVL (Microcystis viridis), Q9RHG4 (protein) MASYKVNIPAGPLWSNAEAQQVGPKIAAAHQGNFTGQWTTVVESAMSVVEVELQVENTGIHEFKTDVLAGPLWSNDEAQKLGPQIAASYGAEFTGQWRTIVEGVMSVIQIKYTF",glycan array binding signal (z-score),Fuc(a1-2)Gal(b1-4)Glc6S,-0.234
same,glycan array binding signal (z-score),[1],-0.201
same,glycan array binding signal (z-score),[2],1.85
same,glycan array binding signal (z-score),[3],1.51
same,glycan array binding signal (z-score),[4],-0.232
same,glycan array binding signal (z-score),Gal(b1-4)GlcNAc,-0.227
same,glycan array binding signal (z-score),[5],-0.23
same,glycan array binding signal (z-score),Gal3S(b1-3)GlcNAc,-0.239
same,glycan array binding signal (z-score),Gal3S4S(b1-4)GlcNAc,-0.243
same,glycan array binding signal (z-score),GalNAc(a1-3)Gal,-0.231
same,glycan array binding signal (z-score),GalNAc(a1-3)GalNAc,-0.243
same,glycan array binding signal (z-score),[6],-0.243
same,glycan array binding signal (z-score),[7],0.006
same,glycan array binding signal (z-score),[8],0.051
same,glycan array binding signal (z-score),[9],-0.006
same,glycan array binding signal (z-score),[10],-0.119
same,glycan array binding signal (z-score),[11],-0.121
same,glycan array binding signal (z-score),[12],-0.183
same,glycan array binding signal (z-score),[13],7.38
same,glycan array binding signal (z-score),[14],5.26
same,glycan array binding signal (z-score),[15],2.01
same,glycan array binding signal (z-score),[16],6.83
same,glycan array binding signal (z-score),Man(a1-3)[Man(a1-6)]Man,-0.232
same,glycan array binding signal (z-score),[17],2.68
same,glycan array binding signal (z-score),[18],2.72
same,glycan array binding signal (z-score),[19],1.59
same,glycan array binding signal (z-score),[20],-0.238
same,glycan array binding signal (z-score),[21],-0.23
same,glycan array binding signal (z-score),[22],-0.241
same,glycan array binding signal (z-score),[23],0.179
same,glycan array binding signal (z-score),[24],-0.236
"Annexin-A1 (Mus musculus), P10107 (protein) MAMVSEFLKQARFLENQEQEYVQAVKSYKGGPGSAVSPYPSFNVSSDVAALHKAIMVKGVDEATIIDILTKRTNAQRQQIKAAYLQENGKPLDEVLRKALTGHLEEVVLAMLKTPAQFDADELRGAMKGLGTDEDTLIEILTTRSNEQIREINRVYREELKRDLAKDITSDTSGDFRKALLALAKGDRCQDLSVNQDLADTDARALYEAGERRKGTDVNVFTTILTSRSFPHLRRVFQNYGKYSQHDMNKALDLELKGDIEKCLTTIVKCATSTPAFFAEKLYEAMKGAGTRHKALIRIMVSRSEIDMNEIKVFYQKKYGISLCQAILDETKGDYEKILVALCGGN",glycan array binding signal (z-score),Fuc(a1-2)Gal(b1-4)Glc6S,1.79
same,glycan array binding signal (z-score),[25],-0.684
same,glycan array binding signal (z-score),[26],-0.177
same,glycan array binding signal (z-score),[27],-0.151
same,glycan array binding signal (z-score),[28],-0.343
same,glycan array binding signal (z-score),Gal3S(b1-4)Glc6S,3.21
same,glycan array binding signal (z-score),Gal3S(b1-4)GlcNAc6S,1.83
same,glycan array binding signal (z-score),Gal3S6S(b1-4)GlcNAc6S,7.38
same,glycan array binding signal (z-score),Gal4S6S(b1-4)GlcNAc,1.13
same,glycan array binding signal (z-score),Gal6S(b1-4)Glc6S,3.55
same,glycan array binding signal (z-score),GlcA(b1-6)Gal,0.482
same,glycan array binding signal (z-score),[29],-0.049
same,glycan array binding signal (z-score),[30],-0.758
same,glycan array binding signal (z-score),[31],-0.452
same,glycan array binding signal (z-score),[32],-0.318
same,glycan array binding signal (z-score),Man(a1-3)[Man(a1-6)]Man,-0.165
same,glycan array binding signal (z-score),[18],-0.176
same,glycan array binding signal (z-score),[33],-0.573
same,glycan array binding signal (z-score),[34],-0.076
same,glycan array binding signal (z-score),[35],-0.436
